IL-1B inflam inh: blocks inflammasome-driven IL-1 beta release | AID 743279 | THP-1 LPS/ATP IL-1B secretion, AlphaLISA, 16 h; stronger effect = lower value | hit rate 4.7% among 360,000 | activity change, % at 57.5 µM; in the data active = activity change below about -50%; inconclusive = mostly about -30% to -49%
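THP-1 cells pretreated 1 hr with compounds (up to 57.5 uM final), then stimulated with LPS (250 ng/mL final) plus ATP (1.25 mM final); secreted IL-1B measured by AlphaLISA after 16 hr, decreased signal indicating inhibition.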
HT1080NT lethal: kills 2HG-producing HT-1080-NT fibrosarcoma cells; hit rate 1.6% among 360,000; AID 686970; HT-1080-NT fibrosarcoma viability, CellTiter-Glo ATP luminescence, 48 h; Potency, µM (series often up to 46.1 µM), inactives show top-dose activity, negative = less viability, usual class: cytotoxic;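 also: NT is the 2HG producing partner of a matched IDH1 knockdown line; potency is read from the fitted curve at half-maximal effect; 0% = DMSO-treated cells and -100% = media-only wells without cells; nearly all actives have a fitted effect of over 55% in size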
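Fibrosarcoma NT cells, 750 per well in 5% FBS RPMI, were exposed to compound for 48 hours. Viability: CellTiter-Glo luminescence.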
DT40 TDP1 CPT: growth inhibition of DT40 Tdp1-/-;hTDP1 cells with camptothecin (screen for TDP1 inhibitors); chicken DT40 Tdp1-/-;hTDP1 cells + 20 nM CPT, ATP luminescence, 48 h; Potency, µM (titrated, usually from 46.2 µM), inactives show at the highest dose activity change, negative = growth inhibition, most hits filed as inhibitors; hit rate 12% among 420,000; AID 686979; also: potency is read from the fitted curve at half-maximal effect; nearly all actives have a fitted effect of over 55% in size
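Chicken DT40 Tdp1-/- cells complemented with human TDP1, 400 cells/well, exposed to compounds plus 20 nM camptothecin for at least 48 h at 37 C; viability read as ATP content by CellTiter-Glo luminescence.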
DT40 TDP1 no CPT: qHTS for Inhibitors of human tyrosyl-DNA phosphodiesterase 1 (TDP1): qHTS in cells in absence of CPT | hit rate 15% among 420,000 | DT40 Tdp1-/- hTDP1 cells, no CPT, ATP luminescence, 48 h | Potency, µM (series often up to 46.2 µM), inactives show top-dose activity change, negative = growth inhibition, actives largely listed as inhibitors; also: potency is read from the fitted curve at half-maximal effect; nearly all actives have a fitted effect of over 55% in size
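Chicken DT40 Tdp1-/- cells complemented with human TDP1, screened without camptothecin (DMSO vehicle only), 400 cells/well. Compounds pin-transferred, cells incubated at 37 °C for at least 48 hr. Growth read as ATP-dependent luminescence (CellTiter-Glo, 30 min at RT).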
HT1080 IDH1KD tx: HT-1080 IDH1 knockdown cell toxicity (counter line); hit rate 2% among 360,000; Potency, µM (series often up to 46.1 µM), without a hit: top-dose activity, negative = toxicity, usual class: cytotoxic; AID 686971; HT-1080 IDH1 knockdown viability, ATP luminescence, 48 h;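 also: potency is read from the fitted curve at half-maximal effect; 0% = DMSO wells and -100% = cell-free medium wells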
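Using the IDH1-knockdown HT-1080 line run in the same batch and compound series as the NT line, viability after 48 h at 37 °C was determined by CellTiter-Glo luminescence and expressed as % activity.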
* = called active by the depositor; ? = inconclusive; / = no result shown. This is a sample that favours compounds with a hit; in the whole collection about 19% have one here. Unless noted, calls follow the shape of the dose curve; as a rule, active = well fitted curve in the direction sought with a large enough effect; inconclusive = small, poorly fitted or top-dose-only effect, or another doubt; inactive = no such curve, though single readings can be large; an effect the other way counts as inactive or inconclusive. Unless noted, % is scaled to controls: 0 for no effect and ±100 for the full control effect.

SMILES | IL-1B inflam inh | HT1080NT lethal | DT40 TDP1 CPT | DT40 TDP1 no CPT | HT1080 IDH1KD tx
COC(=O)c1c(NC(=O)c2ccccc2OC)sc(C(=O)N2CCOCC2)c1C | -60* | 5% | ? | 15µM* | 9%
Cc1cc(C)c(OCC(=O)Nc2ccccc2N2CCCCC2)c(C)c1 | 4 | -3% | ? | ? | -14%
C[C@H](NC(=O)c1[nH]cnc1C(=O)Nc1ccccc1F)c1ccccc1 | 30 | -14% | ? | 16µM* | -7%
CCCOc1ccccc1C1CC(=O)NC(C)=C1C(=O)OCC(C)C (centres undefined) | -11 | -13% | 21µM* | 16µM* | ?
CC1(C)Cc2c(cnn2-c2ccc(F)cc2)C(NC(=O)c2ccoc2)C1 (centres undefined) | 3 | 3% | -25% | 0% | 14%
Cc1cc(C)cc(Cn2c3ccc(NC(=O)NCCc4cccs4)cc3c(=O)n2C)c1 | 0 | -21% | 16µM* | ? | ?
CCc1ccc(C(O)c2ncc(-c3ccc(Cl)cc3)[nH]2)cc1 (centres undefined) | 3 | -26% | ? | ? | -18%
CCCCCn1c(=O)[nH]c2cc(C(=O)NCc3ccccn3)ccc2c1=O | 14 | 24% | -5% | -30% | 14%
Cc1ccc(-n2c(=O)c3c4c(sc3n(Cc3cc(=O)n5ccccc5n3)c2=O)CCC4)cc1C | 6 | -1% | ? | ? | 15%
CCN(Cc1ccncc1)C(=O)c1cc(COc2c(C)cccc2C)on1 | ? | -7% | 12µM* | ? | -1%
COc1cccc(CNC(=O)Cc2ccc(-c3ccccc3)cc2)c1 | 22 | ? | ? | 21µM* | 18µM*
CCCOc1ccc(OC(=O)c2c(-c3ccccc3Cl)noc2C)cc1 | / | / | -11% | -14% | /
CC(=O)N1c2ccc(S(=O)(=O)NCCC(=O)Nc3ccc(C)cc3Br)cc2CC1C (centres undefined) | / | / | 12µM* | 9.2µM* | /
Cc1ccc(S(=O)(=O)N2CCOCC2)cc1NC(=O)Nc1ccc([N+](=O)[O-])cc1 | -3 | 0% | ? | ? | 7%
Cc1ccc(-c2cc3nc(-c4ccccc4)cc(C(F)(F)F)n3n2)cc1 | / | / | -24% | -25% | /
O=C(CSc1oc(-c2cccs2)nc1S(=O)(=O)c1ccccc1)Nc1ccc(F)cc1 | / | / | 16µM* | ? | /
COc1ccc(CCNC(=O)CSCc2nc(-c3cccc(C)c3)oc2C)cc1OC | / | / | 21µM* | ? | /
CN(C)c1ccc(NC(=O)C2(c3cccs3)CCOCC2)cc1 | / | / | -4% | -2% | /
Cc1ccc(C(=O)N2CCc3cc(CNC(=O)CSc4ccccc4)ccc32)cc1 | / | / | 15µM* | 15µM* | /
O=[N+]([O-])c1cc(Cl)ccc1N1CCN(c2ccccc2O)CC1 | -96* | -19% | 0% | ? | -11%
O=C(CN1c2ccccc2Sc2ccccc21)N/N=C/c1ccc(Cl)cc1Cl | -21 | -2% | ? | 18µM* | 19%
COc1ccc2c(c1)C1C=CCC1C(c1cc3c(cc1Br)OCO3)N2 (centres undefined) | 7 | 10µM* | ? | 18µM* | 10µM*
C#CCn1c(=NC(=O)c2sc3ccccc3c2Cl)sc2cc(S(N)(=O)=O)ccc21 | 2 | -12% | ? | ? | 0%
CCOC(=O)C1(c2ccccc2)SC(C(=O)OCC)(c2ccccc2)S1 (centres undefined) | -66* | -1% | -17% | ? | 13%
Cc1cccc(NC(=S)NC(=O)c2ccco2)n1 | 27 | 6% | 5% | -3% | -1%
COc1ccccc1NC(=O)Nc1nc(CC(=O)N2CCN(c3ccc(F)cc3)CC2)cs1 | -9 | -18% | ? | ? | -30%
O=C(CN1CCOCC1)N/N=C/C(Br)=C\c1ccccc1 | ? | -18% | 12µM* | 10µM* | -1%
C=CCN(c1ccccc1OC)S(=O)(=O)c1cccc(C(=O)OCC(=O)c2c[nH]c3ccccc23)c1 | -2 | 1% | ? | 23µM* | -13%

Screening data (PubChem BioAssay)
